Active and inactive are the calls of the source. How the source made its calls: active means hit-call score of the fitted dose curve at least 0.9, where 1 is the maximum; inactive means score below 0.9.
The molecules below were run on catalase (CAT), CAT (gene 847) (assay: LTEA_HepaRG_CAT: Life Technologies and Expression Analysis (LTEA) Assay for catalase (CAT) using HepaRG (AID 2283452;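 on AC50: TaqMan qRT-PCR signal normalized to ACTB GAPDH and POLR2A housekeeping genes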)). Conditions: mRNA level, 48 h; actives raise or lower the signal.
Protocol: LTEA_HepaRG is a cell based, multiplexed-readout assay that uses HepaRG, a human liver cell line, with measurements taken at 48 hours after chemical dosing on a 96-well plate.LTEA_HepaRG_CAT is one of 102 assay component(s) measured in the LTEA HepaRG cell culture assay. It is a marker of Oxidative Stress.Data from the assay component LTEA_HepaRG_CAT was analyzed into 1 endpoint. This assay endpoint, LTEA_HepaRG_CAT, was analyzed with bidirectional fitting relative to DMSO as the negative control and baseline of activity. Using a type of inducible reporter, measures of mRNA induction for gain or loss-of-signal activity can be used to understand regulation of transcription factor activity. To generalize the intended target to other relatable targets, this assay endpoint is annotated to the catalase intended target family, where the subfamily is oxidative stress.
A total of 1060 chemcials from the ToxCast library were tested in eight-point concentration-response experiments. Cell culture and cytotoxicity assays were conducted at Thermo Fisher Scientific's Custom Services facility (Madison, WI). A single lot of human HepaRG cells (Thermo Fisher Scientific, Frederick, MD) was used for the cell culture experiments. 96-well format collagen type I coated plates of human HepaRG cells were prepared using established methods. Briefly, cryopreserved HepaRG cells were thawed, plated at a density of approximately 100,000 cells/well in HepaRG Thaw, Plate, and General Purpose media (HPRG770, Thermo Fisher Scientific), and incubated for 48 hours. 0.5% DMSO was selected as vehicle control to balance the requisite need of DMSO in HepaRG cultures to maintain differentiation (for example, baseline metabolism, proportions of hepatocytes vs. cholangiocytes), while enabling further hepatic receptor pathway activation (for example, PXR and CAR) in response to chemical exposure. 48 hours after plating, the culture medium was replaced with HepaRG Serum-Free Incudtion Media. Cells were exposed to each test chemical in duplicate and maintained in CO2 incubators for another 48 hours. Chemical plates were thawed to room temperature and 200x concentrations of treatment groups were prepared. 8-point conentration-reponse curves were made with the highest exposure at 100 uM, followed by half-log dilutions, all in 0.5% DMSO. Each test plate contained variouse controls, induction positive controls (1mM phenobarbital), cytotoxicity positive controls ([…] aflatoxin B1), vehicle controls (0.5% DMSO), and total lysis controls (0.5% DMSO). Cell morphology images were taken using an Essen IncuCyte FLR automated microscope, with six 96-well plates imaged in about 24 minutes. Images were captured and exported and JPEG files. Spent culture media was transfered to black-well plates for the LDH assay, and remaining media was sorted at -80 C for later use. Cells were treated with RLT buffer and frozen until shipped for gene expression analysis. Total RNA was isolated from the cell suspension in 75 uL of Buffer RLT (Qiagen, Germantown, MD 20874) by Quintiles/Expression Analysis (Durham, NC) using a custom isolation procedure. Total RNA from each plate well was transferred to a preamplification plate. Fluidigm's 96.96 Dynamic ArrayTM (Fluidigm, Amsterdam, the Netherlands) technology was used for gene expression analyses by quantitative reverse transcription polymerase chain reaction (qRT-PCR, performed by Quintiles/Expression Analysis, Durham, NC)89. Standard TaqManTM Assays (Applied Biosystems/ThermoFisher Scientific, Foster City, CA) were used to assess the expression of 93 genes selected based on their selectivity and sensitivity to important hepatic receptors known to be modulated by environmental chemicals; importance in human hepatocyte functionality; and hepatotoxicity. […]

| SMILES | outcome | AC50 |
| --- | --- | --- |
| CC(C)(C)c1ccccc1O | inactive |  |
| Oc1cc(Cl)c(Cl)cc1Cl | inactive |  |
| Cc1cc(C)cc(C)c1 | inactive |  |
| Clc1cccc(Cl)c1 | inactive |  |
| COc1ccccc1N | inactive |  |
| Clc1cccc(Cl)c1Cl | inactive |  |
| CN(C)C(=S)S | inactive |  |
| CC(C)O.CC(C)O.OCCN(CCO)CCO.OCCN(CCO)CCO.[Ti] | inactive |  |
| Oc1c(Cl)cc(Cl)cc1Cl | inactive |  |
| O=C(N[C@H]1CN2CCC1CC2)c1ccc2c(c1)OCCO2 | inactive |  |
| OCCN(CCO)CCO | inactive |  |
| CCCCCCCCCCCCc1cccc(S(=O)(=O)O)c1 | inactive |  |
| O=C(O)C1(c2ccc3c(c2)OC[C@H](Cc2ccc(-c4ccccc4)cc2)[C@H]3O)CCCC1 |  | 82 µM (active) |
| N#Cc1cccnc1 | inactive |  |

Source: PubChem BioAssay (EPA / NIEHS)
